PubChem BioAssay (NCI)
This is part of a sample that, as a whole, favours compounds with a hit. Of some 83,000 tested, about 20% had one in any assay.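 Plates (96-well) were seeded with cells, treated with compound at one concentration, and incubated for 48 hours before percent growth was determined.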 Activity calls are given as the source filed them.

System: T-47D breast
Assay: NCI-60 one-dose screen, 48 h (100 = growth as untreated, 0 = no growth, -100 = all killed)
Conditions: 10 µM unless noted
Method: Growth inhibition of the T-47D human tumor cell line is measured as a screen for anti-cancer activity. Cells are grown in 96 well plates and exposed to the test compound for 48 hours. Compounds are tested at a single concentration, which is 10^-5 M for most compounds. The reported endpoint is percent growth (GI% or GIPRCNT), where numbers from 0 - 100% represent growth inhibition, and numbers from -100% - 0 represent cell death. For example, a value of 40 represents 60% growth inhibition. A value of 0 means no net growth occurred over the course of the experiment. A value of -40 indicates 40% of cells at the beginning of the experiment died by the end of the experiment. A value of -100 means all cells are dead at the end of the experiment.
NCI-60 Human Tumor Cell Lines Screen was performed using the standard one-dose NCI protocol, which is described in more detail at https://dtp.cancer.gov/discovery_development/nci-60/default.htm.
Compounds with GIPRCNT values below 10 were considered active. Activity score was based on GIPRCNT using the following formula: […]
Score is 0 for GIPRCNT values of 100 or above, 50 for GIPRCNT values of 0, and 100 for GIPRCNT values of -100.

Structure (SMILES) | growth
N#Cc1c(-c2cccs2)cc(-c2cnccn2)nc1SCC(=O)NNC(=S)Nc1ccc(F)cc1 | 102% (inactive)
COc1cc2cc(Oc3ccc(NC(=O)Nc4cccc(C(F)(F)F)c4)cc3)c(C)nc2cc1OCCN(C)C | 91.8% (inactive)
Oc1ccc(CSc2nnc(-c3ccc(Br)cc3)o2)c2cccnc12 | 28.5% (inactive)
COc1ccc([C@H]2[C@H](O)C(=O)N2c2cc(OC)c(OC)c(OC)c2)cc1O | 75.8% (inactive)
CC1(C)CC[C@]2(C(=O)O)CC[C@]3(C)C(=CCC4[C@@]5(C)C[C@@H](O)[C@@H]6OC(c7ccccc7O)OC[C@@]6(C)C5CC[C@]43C)C2C1 (stereo not given in full) | 57.7% (inactive)
COc1cc(CNC(=O)Cc2ccccc2[N+](=O)[O-])ccc1OCC(=O)NO | 103% (inactive)
C=C1C(=O)O[C@@H]2C[C@@H](C)CCC(=O)[C@](C)(OC(C)=O)C[C@H](OC(=O)/C(C)=C\C)[C@@H]12 | 39% (inactive)
Nc1cc(F)ccc1NC(=O)c1ccc(NC(=O)C/C=C/c2cccnc2)cn1 | 5.13% (active)
O=C(Nc1cc(F)cc2cccnc12)c1cnc(N2CCOCC2)cn1 | 23.9% (inactive)
COc1ccc([C@@H]2[C@@H](O)C(=O)N2c2cc(OC)c(OC)c(OC)c2)cc1Cl | 103% (inactive)
O=S(=O)(NCCCNc1nccc(-n2cnc3ccccc32)n1)c1ccc(F)cc1 | 25.5% (inactive)
O=C1c2c(c3c4cc(O)ccc4oc3c3[nH]c4ccccc4c23)C(=O)N1O | -17% (active)
O=S(=O)(Nc1ccc(C2CC2)cc1)c1ccc(-c2cnc(C3CC3)o2)cc1 | 51.5% (inactive)
C=C(C)[C@@H]1CC[C@]2(C(=O)ON)CC[C@]3(C)[C@H](CC[C@@H]4[C@@]5(C)C/C(=C/c6ccc(Br)cc6)C(=O)C(C)(C)[C@@H]5CC[C@]43C)[C@@H]12 | 49.4% (inactive)
COc1c([C@@H](CC(C)C)OC(C)=O)ccc2c1C(=O)OCc1cc(C)cc(O)c1O2 | 17.4% (inactive)
O=C1Nc2ccc(Cl)cc2/C1=C/c1ccc(OCc2ccc(Br)cc2F)cc1 | 106% (inactive)
CCC(C)[C@H]1OC(=O)[C@H](C(C)C)N(C)C(=O)[C@@H](C(C)C)OC(=O)[C@H](C(C)C)N(C)C(=O)[C@@H](C(C)CC)OC(=O)[C@H](C(C)C)N(C)C1=O (stereo not given in full) | 3.65% (active)
COC[C@]12CC[C@@H](C)[C@H](C)[C@H]1C1=CC[C@@H]3[C@@]4(C)CCCNC(C)(C)[C@@H]4CC[C@@]3(C)[C@]1(C)CC2 | 39.8% (inactive)
Cc1ccc(NC(=O)c2ccc(CN3CCN(C)CC3)c(I)c2)cc1Oc1ccc(-c2[nH]nc3ncnc(N)c23)cc1 | 112% (inactive)
O=C(NNc1nc2cc(F)c(F)cc2n2cccc12)c1ncccn1 | 14.8% (inactive)

Structure (SMILES) | growth
O=C1Nc2ccc(Br)cc2/C1=N\c1nnc(-c2ccc(Cl)cc2)o1 | 76.7% (inactive)
COc1cc(C(=O)c2cc(C(C)=O)c3c4ccccc4ccn23)cc(OC)c1OC | 24.8% (inactive)
N#Cc1c(NC(=O)c2ccccc2C(F)(F)F)sc2c1CCC(=O)C2 | 1.79% (active)
Nc1ccc(-c2nnc(SCc3ccc(O)c4ncccc34)o2)cc1 | -19.7% (active)
Oc1ccccc1-c1nnc(SCc2ccc(O)c3ncccc23)o1 | 11.6% (inactive)
Cn1nc(Nc2ccccc2)c(C(=O)NN)c1N | 95.4% (inactive)
O=C(c1ccc(O)cc1)[C@@H]1[C@@H]2CCCN2[C@@]2(C(=O)N(C(=O)c3ccc(F)cc3)c3ccccc32)[C@H]1c1ccc(F)cc1 | 89% (inactive)
Cc1cc(F)cc(NS(=O)(=O)c2ccc(-c3cnc(C4CC4)o3)cc2)c1 | 26.7% (inactive)
COc1ccc(Cn2cc3c(c2-c2cc(OC)c(OC)c(OC)c2)CCCc2cnoc2-3)cc1 | 39.1% (inactive)
Cn1cc2c(c1)-c1c(sc3nc(-c4ccc(NC(=O)Nc5cc(C(C)(C)C)on5)cc4)cn13)CC2 | 30.2% (inactive)
CCOC(=O)/C(F)=C/C1CC1C1CCCCC1 (stereo not given) | 102% (inactive)
Cc1ccc(/C=C/CC(=O)Nc2ccc(C(=O)Nc3ccc(F)cc3N)cc2)cn1 | 28.6% (inactive)
CCNC(=O)Oc1ccc(/C(=C(/C)c2ccccc2)c2ccc(OCCN3CCCC3)cc2)cc1 | 51.8% (inactive)
CCN1C(=O)N(CC)C2SC(N/N=C/c3ccccc3F)=NC21 (stereo not given) | 61.9% (inactive)
CCc1ccc(NC(=O)N[C@@H](Cc2cccc(F)c2)C(=O)N[C@@H]2C(=O)N3CCC[C@H]3C(=O)N3CCCC[C@H]3C(=O)N[C@@H](CO)C(=O)N3C[C@H](C)C[C@H]3C(=O)O[C@H]2C)c(F)c1 | 23.1% (inactive)
COC[C@@]1(C)CC[C@]2(C)CC[C@]3(C)C(=CC[C@@H]4[C@@]5(C)CCCNC(C)(C)[C@@H]5CC[C@]43C)C2C1 (stereo not given in full) | 70.5% (inactive)
COc1ccc(C(=O)n2cc(C=O)c3ccccc32)cc1 | 106% (inactive)
CS(=O)(=O)c1ccc2c(c1)c1c(n2Cc2ccc(Cl)cc2)CCCC1 | 51.9% (inactive)
CN1C(=O)N(C)C2C1NN=c1s/c(=C\c3ccccn3)c(=O)n12 (stereo not given) | 108% (inactive)
C#CCOc1ccc(C(Nc2ccc(Cl)cc2)c2nnnn2C2CCCCC2)cc1 (stereo not given) | 74.4% (inactive)
